Measured values as given in PubChem BioAssay.
The source made the active and inactive calls.

Tests used:
[1] = small molecules captured by biotinylated probe aFSTL3 – biochemical, small-molecule microarray, fluorescence 635/667, stem cell growth factor project, primary screen (AID 1064); details: higher = more signal;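 note: measures binding of the biotinylated anti-FSTL3 antibody to printed compounds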
[2] = binders from COS7 lysate, DM2A8 probe, primary screen, torsin A project, cell lysate, small-molecule microarray, fluorescence 635/667 (AID 1065); details: higher = more signal, COS7 lysate expressing mutant human TOR1A
[3] = small molecules captured by biotinylated probe aFGF2 – biochemical, small-molecule microarray, fluorescence 635/667, stem cell growth factor project, primary screen (AID 1067); details: higher = more signal;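 note: measures binding of biotinylated aFGF2 protein to printed compounds on slides; z-score merges feature fluorescence and signal-to-noise across triplicate slides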
[4] = small molecules captured by biotinylated probe aFGF10 – biochemical, small-molecule microarray, fluorescence 635/667, stem cell growth factor project, primary screen (AID 1071); details: higher = more signal;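 note: score merges 667 nm spot intensity and signal to noise from triplicate slides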
[5] = target: Neurogenic locus notch homolog protein 2 (Homo sapiens) (UniProt Q04721); assay: small molecules binding Notch2 protein – biochemical, small-molecule microarray, 635 nm fluorescence, stem cell growth factors, primary screen (AID 1073); details: higher = more signal
[6] = target: Pro-neuregulin-1, membrane-bound isoform (Homo sapiens) (UniProt Q02297); assay: small molecules binding neuregulin-1 protein – biochemical, small-molecule microarray, fluorescence 635/667, psychiatric disease protein project, primary screen (AID 1075); details: NRG1 binding, 635 nm fluorescence, higher = more signal;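 note: score combines 667 nm spot fluorescence with signal to noise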
[7] = system: Neuregulin-1 EGF-like domain; assay: small molecules binding NRG1 EGF domain – biochemical, small-molecule microarray, 635 nm fluorescence, primary screen (AID 1081); details: higher = more signal;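 note: binding of the protein to compounds printed on small-molecule microarray slides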
[8] = FRG1 expression reporter modulators in myotubes – cell-based, C2C12 myotubes, firefly/Renilla luciferase, luminescence, FRG1 inhibition for FSHD, primary screen (AID 1084); details: FRG1 promoter luciferase, higher = more signal, called active from +8 up or from −8 down
[9] = small molecules captured by biotinylated probe aFST – biochemical, small-molecule microarray, fluorescence 635/667, stem cell growth factor project, primary screen (AID 1086); details: higher = more signal;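 note: score merges 667 nm fluorescence with signal-to-noise of each printed compound spot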
[10] = binders of probe aHhip on microarray, primary screen, stem cell growth factor project, biochemical, small-molecule microarray, fluorescence 635/667 (AID 1087); details: higher = more signal;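 note: score merges spot fluorescence at 667nm with spot signal to noise ratio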

Sequence of Pro-neuregulin-1, membrane-bound isoform (Homo sapiens) (Q02297 whole entry, looked up, the tested form may be a part, canonical isoform): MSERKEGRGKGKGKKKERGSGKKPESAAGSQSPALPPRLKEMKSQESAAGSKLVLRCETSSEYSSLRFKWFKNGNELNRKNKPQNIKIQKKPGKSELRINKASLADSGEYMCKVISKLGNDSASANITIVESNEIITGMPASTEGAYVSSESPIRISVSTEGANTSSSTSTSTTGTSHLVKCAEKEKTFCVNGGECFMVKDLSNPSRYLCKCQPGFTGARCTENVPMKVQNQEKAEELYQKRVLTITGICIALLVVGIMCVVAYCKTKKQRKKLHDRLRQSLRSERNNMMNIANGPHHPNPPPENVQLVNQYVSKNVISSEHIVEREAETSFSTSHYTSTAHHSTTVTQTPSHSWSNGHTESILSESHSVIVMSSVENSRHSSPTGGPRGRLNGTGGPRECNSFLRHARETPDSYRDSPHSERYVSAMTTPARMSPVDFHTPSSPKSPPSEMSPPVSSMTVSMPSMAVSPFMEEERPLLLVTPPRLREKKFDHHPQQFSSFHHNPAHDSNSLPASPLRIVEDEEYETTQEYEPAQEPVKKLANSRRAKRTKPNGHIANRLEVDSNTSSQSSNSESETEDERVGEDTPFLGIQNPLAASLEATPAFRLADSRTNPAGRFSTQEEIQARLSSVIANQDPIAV
Sequence of Neurogenic locus notch homolog protein 2 (Homo sapiens) (Q04721 whole entry, looked up, canonical isoform): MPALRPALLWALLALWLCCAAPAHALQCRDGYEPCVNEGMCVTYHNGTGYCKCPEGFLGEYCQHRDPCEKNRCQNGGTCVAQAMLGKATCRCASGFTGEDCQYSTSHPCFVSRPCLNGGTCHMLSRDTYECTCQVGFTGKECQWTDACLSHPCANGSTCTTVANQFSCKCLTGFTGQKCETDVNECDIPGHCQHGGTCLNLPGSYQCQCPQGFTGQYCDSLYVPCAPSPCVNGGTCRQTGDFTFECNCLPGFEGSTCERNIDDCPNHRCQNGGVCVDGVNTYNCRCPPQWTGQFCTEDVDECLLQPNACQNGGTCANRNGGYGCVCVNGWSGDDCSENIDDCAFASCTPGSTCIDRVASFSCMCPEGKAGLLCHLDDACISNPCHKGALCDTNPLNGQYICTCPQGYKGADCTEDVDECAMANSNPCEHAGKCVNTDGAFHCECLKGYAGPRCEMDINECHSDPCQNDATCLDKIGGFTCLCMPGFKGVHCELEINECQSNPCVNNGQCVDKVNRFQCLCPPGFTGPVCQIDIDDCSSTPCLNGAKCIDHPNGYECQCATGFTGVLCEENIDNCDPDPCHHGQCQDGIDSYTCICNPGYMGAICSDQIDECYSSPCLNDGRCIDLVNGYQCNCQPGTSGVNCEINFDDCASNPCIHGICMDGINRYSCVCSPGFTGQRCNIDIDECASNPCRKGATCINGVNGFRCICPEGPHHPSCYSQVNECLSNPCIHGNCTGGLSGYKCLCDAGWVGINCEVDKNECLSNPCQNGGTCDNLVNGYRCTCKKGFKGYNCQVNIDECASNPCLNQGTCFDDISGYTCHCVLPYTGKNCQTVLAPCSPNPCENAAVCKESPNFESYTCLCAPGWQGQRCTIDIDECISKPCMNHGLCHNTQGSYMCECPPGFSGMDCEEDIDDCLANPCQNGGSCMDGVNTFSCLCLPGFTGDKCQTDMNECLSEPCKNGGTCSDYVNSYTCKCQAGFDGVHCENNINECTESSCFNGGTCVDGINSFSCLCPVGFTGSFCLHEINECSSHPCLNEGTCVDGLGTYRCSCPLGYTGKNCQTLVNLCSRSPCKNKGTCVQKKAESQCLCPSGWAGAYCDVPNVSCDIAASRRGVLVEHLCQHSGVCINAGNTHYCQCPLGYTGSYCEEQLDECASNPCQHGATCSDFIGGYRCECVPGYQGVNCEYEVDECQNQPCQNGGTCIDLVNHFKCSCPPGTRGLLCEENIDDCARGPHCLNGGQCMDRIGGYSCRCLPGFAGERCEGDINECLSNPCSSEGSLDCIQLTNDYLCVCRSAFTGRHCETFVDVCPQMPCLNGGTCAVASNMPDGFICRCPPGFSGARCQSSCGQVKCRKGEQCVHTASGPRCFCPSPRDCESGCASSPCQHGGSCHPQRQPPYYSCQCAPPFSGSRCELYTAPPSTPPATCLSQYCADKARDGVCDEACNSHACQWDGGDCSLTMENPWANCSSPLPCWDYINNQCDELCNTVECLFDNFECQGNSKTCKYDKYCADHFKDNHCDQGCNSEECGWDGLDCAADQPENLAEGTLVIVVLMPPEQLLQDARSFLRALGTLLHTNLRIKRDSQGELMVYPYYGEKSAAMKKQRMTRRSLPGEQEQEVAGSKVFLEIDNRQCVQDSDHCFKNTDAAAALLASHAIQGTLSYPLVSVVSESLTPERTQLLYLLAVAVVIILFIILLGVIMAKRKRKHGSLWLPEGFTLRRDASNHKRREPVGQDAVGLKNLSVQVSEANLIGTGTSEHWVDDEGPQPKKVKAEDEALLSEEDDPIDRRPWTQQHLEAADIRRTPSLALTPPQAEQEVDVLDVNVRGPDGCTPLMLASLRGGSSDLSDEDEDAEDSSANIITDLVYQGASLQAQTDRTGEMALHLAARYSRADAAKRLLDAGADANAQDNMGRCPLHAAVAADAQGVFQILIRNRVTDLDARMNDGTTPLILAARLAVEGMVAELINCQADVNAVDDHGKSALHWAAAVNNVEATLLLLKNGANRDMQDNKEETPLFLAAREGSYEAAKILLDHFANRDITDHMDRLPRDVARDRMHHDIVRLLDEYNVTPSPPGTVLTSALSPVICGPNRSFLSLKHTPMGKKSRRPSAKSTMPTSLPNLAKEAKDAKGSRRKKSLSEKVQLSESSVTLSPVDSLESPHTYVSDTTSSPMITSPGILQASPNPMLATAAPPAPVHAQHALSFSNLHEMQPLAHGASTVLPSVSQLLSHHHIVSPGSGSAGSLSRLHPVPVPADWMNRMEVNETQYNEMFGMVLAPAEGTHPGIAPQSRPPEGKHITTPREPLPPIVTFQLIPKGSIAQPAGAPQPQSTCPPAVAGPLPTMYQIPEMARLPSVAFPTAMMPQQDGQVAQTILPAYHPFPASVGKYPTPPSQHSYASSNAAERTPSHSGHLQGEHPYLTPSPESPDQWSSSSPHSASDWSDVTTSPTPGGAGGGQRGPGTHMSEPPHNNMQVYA

| Compound | composite z-score [1] | composite z-score [2] | composite z-score [3] | composite z-score [4] | composite z-score [5] | composite z-score [6] | composite z-score [7] | z-score [8] | composite z-score [9] | composite z-score [10] |
| --- | --- | --- | --- | --- | --- | --- | --- | --- | --- | --- |
| CCCN1C(=O)[C@@H]2Cc3c([nH]c4ccccc34)[C@@H](c3cccc(O)c3)N2C1=O | -0.588 | 0.247 | -0.113 | 0.428 | 0.59 | 0.263 | 0.12 | 0.85 (inactive) | -0.0001 | -0.0994 |
| Cc1ccc(-c2cccc(=O)o2)cc1 | 0.139 | -0.549 | -0.0973 | -0.304 | -0.351 | -0.411 | -0.596 | 5.3 (inactive) | 0.121 | -0.353 |
| COC(=O)[C@@]1(Cc2ccc(F)cc2)[C@H]2c3cc(C(=O)N(C)C)n(CCSCCO)c3C[C@H]2CN1C(=O)c1ccccc1 | 0.304 | 0.273 | 0.203 | 0.487 | 1.36 | 1.95 | 0.943 | 1.29 (inactive) | 0.568 | -0.0029 |
| [N-]=[N+]=Nc1ccccc1[C@H]1OC(c2ccc(OCCCO)cc2)=N[C@@]1(Cc1ccccc1)C(=O)NCc1ccccc1 | -0.274 | -0.357 | 0.0722 | 0.639 | 1.12 | 0.883 | 0.567 | -1.55 (inactive) | 0.686 | 0.0373 |
| CCOC(=O)C[C@H]1[C@H](OC(=O)c2cc3ccccc3oc2=O)[C@@H](NC(=O)c2ccc3ccccc3n2)c2cc(OCCCO)ccc2N1C(=O)c1ccc2ccccc2n1 | 1.37 | 0.14 | -0.0342 | 0.936 | 0.114 | -0.0114 | 1.06 | -0.21 (inactive) | 0.787 | 0.177 |
| N#Cc1ccc(NN2C(C(O)c3ccco3)C=CC3C(=O)N(c4ccccc4)C(=O)C32)cc1 (stereo not given) | 0.188 | -0.0615 | -0.0133 | 0.758 | 0.54 | 0.989 | 0.754 | 0.768 (inactive) | 0.39 | -0.249 |
| C=CCNC(=O)[C@H]1[C@@H]2C(=O)O[C@@H](c3ccccc3)[C@@H](c3ccccc3)N2[C@@H](c2ccc(OCCO)cc2)[C@]12C(=O)N(C(=O)OCCOC)c1ccc(C#CC3=CCCCC3)cc12 | -0.0822 | 0.967 | -0.0711 | 1.13 | 0.844 | 1.43 | 1.28 | -0.974 (inactive) | 0.344 | -0.0296 |
| COC(=O)[C@]1(Cc2ccccc2CN=[N+]=[N-])N=C(c2ccc(OCCCO)cc2)O[C@@H]1c1ccccc1 | 0.774 | -0.556 | -0.137 | -1.27 | -1.24 | 0.4 | -0.45 | -2.44 (inactive) | -0.0581 | -0.174 |
| COCC(=C=CC[C@@H](O)c1ccccc1OCCO)C[C@@H](O)COCc1ccccc1 | 0.181 | 1.12 | -0.0267 | 1.06 | -0.258 | 1.68 | 1.01 | -1.11 (inactive) | 0.463 | 0.891 |
| CC(C)CCC[C@@H](C)[C@H]1CC[C@@]2(C)C3=C(CC[C@]12C)[C@@]1(C)CC[C@H](OC(=O)c2ccc(N)cc2)C(C)(C)C1CC3 (stereo not given in full) | -0.219 | 0.481 | -0.145 | 0.448 | 0.558 | -0.0202 | 0.649 | -1.35 (inactive) | 0.0576 | -0.406 |
| C#CCNS(=O)(=O)N(C)C | -0.49 | 0.0943 | -0.0291 | 0.276 | 0.707 | 0.174 | 0.774 | -0.533 (inactive) | -0.136 | 0.208 |
| COCCOC(=O)N1C(=O)[C@@]2(c3cc(C#CCCO)ccc31)[C@H](C(=O)N1CCc3cc(OC)c(OC)cc3C1)[C@H]1C(=O)O[C@H](c3ccccc3)[C@H](c3ccccc3)N1[C@@H]2c1ccc(OCCO)cc1 | -0.392 | 0.282 | -0.0867 | 0.501 | 0.467 | 0.007 | 1.16 | -0.561 (inactive) | 0.242 | -0.216 |
| COCCOC(=O)N1C(=O)[C@@]2(c3cc(C#Cc4ccc(OC)cc4)ccc31)[C@H](C(N)=O)[C@H]1C(=O)O[C@H](c3ccccc3)[C@H](c3ccccc3)N1[C@@H]2c1ccc(OCCO)cc1 | -0.358 | 0.562 | 0.0014 | 0.62 | 1.17 | 0.869 | 1.28 | 0.574 (inactive) | 0.512 | -0.251 |
| COCCOC(=O)N1C(=O)[C@@]2(c3cc(C#CCNC(N)=O)ccc31)[C@H](c1ccc(OCCO)cc1)N1[C@H](c3ccccc3)[C@H](c3ccccc3)OC(=O)[C@H]1[C@@H]2C(=O)N1CCN(c2ncccn2)CC1 | 0.496 | 0.287 | -0.0478 | 0.748 | 1.04 | 0.37 | 0.482 | -0.0699 (inactive) | 0.974 | -0.173 |
| COc1ccc(C#Cc2ccc3c(c2)[C@]2(C(=O)N3)[C@H](c3ccc(OCCO)cc3)N3[C@H](c4ccccc4)[C@H](c4ccccc4)OC(=O)[C@H]3[C@@H]2C(=O)N2CCN(c3ncccn3)CC2)cc1 | -0.176 | 0.07 | -0.093 | 0.344 | 1.2 | -0.132 | 0.135 | 0.781 (inactive) | -0.0006 | -0.318 |
| COCCOC(=O)N1C(=O)[C@@]2(c3cc(C#CCC(C(=O)OC)C(=O)OC)ccc31)[C@H](C(=O)N1CCCCCCC1)[C@H]1C(=O)O[C@H](c3ccccc3)[C@H](c3ccccc3)N1[C@@H]2c1ccc(O)cc1 | 2.64 | 0.745 | 0.146 | 0.344 | 1.26 | 1.33 | 1.25 | 0.741 (inactive) | 2.37 | 0.801 |

| Compound | composite z-score [1] | composite z-score [2] | composite z-score [3] | composite z-score [4] | composite z-score [5] | composite z-score [6] | composite z-score [7] | z-score [8] | composite z-score [9] | composite z-score [10] |
| --- | --- | --- | --- | --- | --- | --- | --- | --- | --- | --- |
| O=C1NC(=O)C2C1C=CC(C(O)c1ccc3c(c1)OCO3)N2Nc1ccc(Cl)cc1Cl (stereo not given) | 0.358 | -0.173 | -0.0274 | 0.218 | 1.22 | 1.73 | 0.543 | 1.28 (inactive) | 0.176 | -0.291 |
| O=C1c2ccccc2[C@](Cc2ccccc2I)(C(=O)NC2CC2)[C@H](c2ccc(CO)cc2)N1Cc1ccccc1Cl | 0.558 | 0.478 | 0.221 | 0.487 | 1.23 | 1.36 | 1.27 | -2.71 (inactive) | 0.496 | -0.105 |
| C=CCNC(=O)[C@H]1[C@@H]2C(=O)O[C@@H](c3ccccc3)[C@@H](c3ccccc3)N2[C@@H](c2ccc(O)cc2)[C@]12C(=O)N(C(=O)OCCOC)c1ccc(C#CC3(O)CCCCCC3)cc12 | 0.228 | 0.494 | 0.0789 | 0.875 | 0.793 | 1.2 | 1.27 | 0.168 (inactive) | 0.229 | 0.142 |
| CC(C)C[C@@H]1NC(=O)[C@@H]2C[C@H](C(=O)NCCCC[N+](C)(C)C)[C@H](c3cccc(OCCO)c3)N2C1=O | 0.157 | 1.09 | -0.0784 | -0.0155 | -0.884 | 1.05 | 1.12 | 0.14 (inactive) | 0.496 | 0.595 |
| COC(=O)C(CC#Cc1ccc2c(c1)[C@]1(C(=O)N2)[C@H](c2ccc(O)cc2)N2[C@H](c3ccccc3)[C@H](c3ccccc3)OC(=O)[C@H]2[C@@H]1C(N)=O)C(=O)OC | 0.659 | -0.392 | -0.168 | -1.89 | -1.06 | -0.605 | -0.777 | -0.719 (inactive) | -0.611 | -0.245 |
| O=C(N1CCOCC1)[C@@]1(CCS(=O)(=O)c2ccccc2)COC(c2ccc(OCCCO)cc2)=N1 | 0.229 | 0.281 | -0.0348 | 0.797 | -0.194 | 0.929 | 0.942 | -1.85 (inactive) | 0.54 | 0.041 |
| Cc1ccc(C(C)CC(O)C2C=CC3C(=O)N(Cc4ccccc4)C(=O)C3N2n2cnnc2)o1 (stereo not given) | 1.67 | 0.46 | 0.522 | 0.703 | 1.29 | 0.907 | 1.44 | 0.386 (inactive) | 2.16 | 0.488 |
| CN1C(=O)C2C=CC(C(O)c3cccc4ccccc34)N(NC(=O)OC(C)(C)C)C2C1=O (stereo not given) | 1.07 | 1.79 | 0.194 | 0.586 | 1.37 | 2.11 | 1.15 | 0.93 (inactive) | 1.4 | -0.0296 |
| CCC[C@@H]1C[C@@]1(CCC)[C@@H](NC(=O)c1cccs1)c1ccc(Cl)cc1 | 1.38 | -0.553 | -0.0861 | -0.092 | -1.6 | 0.161 | -0.405 | -2.04 (inactive) | -0.711 | -0.254 |
| C=CCOC(=O)[C@@H]1[C@H]2C(=O)O[C@H](c3ccccc3)[C@H](c3ccccc3)N2[C@H](c2ccc(OCCOC(=O)[C@@H]3C[C@@H]4C(=O)N[C@@H](CCCCNC(C)=O)C(=O)N4[C@@H]3c3ccc(O)cc3)cc2)[C@@]12C(=O)Nc1ccc(I)cc12 | -0.101 | 0.0133 | -0.0502 | 0.722 | 0.971 | 0.767 | 1.16 | 0.0976 (inactive) | 0.4 | -0.0346 |
| O=c1c2ccc(Br)cc2nc(-c2ccccc2)n1Cc1cccc(O)c1 | 0.255 | 2.81 | -0.0774 | 0.556 | 0.701 | 1.81 | 1.12 | 4.59 (inactive) | 0.831 | -0.181 |
| COCCOC(=O)N1C(=O)[C@@]2(c3cc(C#CCCO)ccc31)[C@H](c1ccc(OCCO)cc1)N1[C@H](c3ccccc3)[C@H](c3ccccc3)OC(=O)[C@H]1[C@@H]2C(=O)N1CCc2cc(OC)c(OC)cc2C1 | -0.392 | 0.444 | -0.0732 | 0.375 | 0.921 | 0.635 | 1.25 | -0.355 (inactive) | 0.159 | -0.0618 |
| CN(C)C(=O)[C@@]1(CCS(=O)(=O)c2ccccc2)N=C(c2ccc(OCCCO)cc2)O[C@H]1c1ccccc1CN=[N+]=[N-] | -0.323 | 0.124 | 0.226 | 0.972 | 1.33 | 1.63 | 1.27 | -1.56 (inactive) | 0.889 | -0.236 |
| CC(C)(C)OC(=O)CC[C@]1(C(=O)O)COC(c2ccc(OCCCO)cc2)=N1 | 0.303 | 2.38 | -0.0279 | -0.011 | 0.541 | 1.98 | 1.45 | 0.394 (inactive) | 0.556 | -0.0296 |
| COc1ccc(C#Cc2ccc3c(c2)[C@]2(C(=O)N3)[C@H](C(N)=O)[C@H]3C(=O)O[C@H](c4ccccc4)[C@H](c4ccccc4)N3[C@@H]2c2ccc(O)cc2)cc1 | -0.302 | 1.1 | -0.0183 | 0.665 | 0.477 | 1.57 | 1.38 | -0.891 (inactive) | 0.722 | -0.0581 |
